Source: PubChem BioAssay (NCI)
About 79,000 compounds went through this panel and 15% of them were active in at least one assay; those are over-represented in the sample as a whole. Unmarked numbers belong to inactive results. Activity calls are given as the source filed them. Cut-off read from the data, not from the text of the source: active = growth inhibition above about 70%; inactive = the rest.

Assay: NCI Yeast Anticancer Drug Screen. Data for the rad50EPP+ strain (AID 151);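 note: 0% = growth of vehicle-treated control cultures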
Settings: S. cerevisiae rad50 mutant strain, hits give high values
Description: Growth inhibition of yeast strains with defined genetic alterations is measured as a screen for potential anti-cancer activity. Selected strains with alterations in DNA damage repair or cell cycle control were exposed to compounds and growth inhibition was measured relative to vehicle treated controls. The strain used in this assay is rad50EPP+

| Compound | growth inhibition (at 1.2 µM) | growth inhibition (at 3.7 µM) | growth inhibition (at 11.0 µM) | growth inhibition (at 33.0 µM) | growth inhibition (at 100.0 µM) |
| --- | --- | --- | --- | --- | --- |
| Cc1cc(C(C)(C)C)c(OCCCN2CCOCC2)c(C(C)(C)C)c1 | 0% | 3% | 3% | 19% | 47% |
| CCc1ccc2c(c1)N(CC(C)CN(C)C)c1ccccc1S2 (stereo not given) | -12% | -15% | -23% | -31% | 87% (active) |
| COC(=O)CC1CCc2c(ccc3ccccc23)C1(C)C(=O)OC (stereo not given) | 5% | 16% | 16% | 48% | 45% |
| CC(C)/C(Cl)=N\OC(=O)Nc1ccc(F)cc1F | 7% | 13% | 25% | 54% | 85% (active) |
| O=C1Nc2ccccc2/C1=C/c1ccccc1 | 0% | 1% | 10% | 35% | 53% |
| O=C1N=C2SC=C(NC(=S)Nc3ccccc3)N2NC12c1ccccc1-c1ccccc12 | 2% | 7% | 5% | 11% | 16% |
| CNC(=O)OCc1c(COC(=O)NC)c2n(c1C)-c1ccc(OC)cc1CCC2 | -6% | -7% | -8% | 6% | 15% |
| CC1(C)CC(=O)C(/C=N/c2nc(-c3ccccc3)cs2)=C(O)C1 | -1% | 1% | 12% | 27% | 34% |
